Consider 48 compounds from PubChem BioAssay AID2685 (National Center for Advancing Translational Sciences (NCATS), 2010).

Where “and” joins values, the source holds several entries; their conditions need not be identical. Identical values can stand only once. In all, about 320,000 compounds went through this assay and about 2,100 (0.66%) were called active. Not shown: some 53% with an inconclusive outcome. The call rests on the fitted dose curve; in most records, active means well fitted inhibition curve with a large enough effect in the signal ratio, with a control signal flat (not every such curve was filed as active); inconclusive means small, poorly fitted or top-dose-only effect, or effect the other way, or a change in a side signal; inactive means flat fitted curve, though single readings scatter; the % refers to the signal ratio. Many of the other results were omitted from the sample, so actives are more common in it than they were.
Potency means the concentration at half of the fitted maximal effect.

The test in a line: qHTS Assay for Lipid Storage Modulators in Drosophila S3 Cells.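 On cell number change: cells counted by Cell Tracker Red CMTPX staining in the red channel.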 On lipid storage change, negative = inhibition: on the % scale 0 is the no-effect control and ±100 the full control effect. As to conditions: BODIPY lipid droplet fluorescence, 18-24 h, cells fed with added oleic acid; cell number change: measured here: cell count max response; series mostly up to 46.1 µM; lipid storage change, negative = inhibition: at the top concentration. The essentials: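 Drosophila S3 cells loaded with oleic acid (400 uM, as added) and compounds at several concentrations; lipid droplets imaged by 488-nm laser-scanning cytometry, 500–530 nm intensity and object ratio to cell channel. Percent activity normalized to 20 uM Triacsin C.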
As for `CC(C)(C)c1ccc(C(=O)OCC(=O)NC2CC2)cc1`, the call was inactive.
On to `O=C(Nc1cccc(Br)c1)c1ccc(CSc2ccccc2)cc1`, for which the “lipid storage change, negative = inhibition” value is -18.6% (inactive) and the cell number change is -13.3%.
`Cc1cc(C(=O)OCC(=O)NC2CCC(C)CC2)c(C)o1` (stereo not drawn): the “lipid storage change, negative = inhibition” value was 8.06% (inactive) and the cell number change turned out to be 1.2%.
On to `Nc1ncc(Br)cc1S(=O)(=O)Nc1cc(C(F)(F)F)cc(C(F)(F)F)c1`, for which the Potency is 0.58 µM (active) and the cell number change was -15.9%.
For the compound `Cc1ccccc1C(=O)N1CCCC(N2CCN(Cc3ccc4c(c3)OCO4)CC2)C1` (stereo not drawn), the “lipid storage change, negative = inhibition” value is 5.73% (inactive) and the cell number change was 0.496%.
Turning to `O=S(=O)(Nc1nnc(C2CCCCC2)s1)c1ccc(F)cc1`, the “lipid storage change, negative = inhibition” value was -48.6% (inactive) and the cell number change stood at -12.8%.
Turning to `CNc1nc(N)c([N+](=O)[O-])c(Nc2ccccc2OC)n1`, the “lipid storage change, negative = inhibition” value was 9.33% (inactive) and the cell number change was 11.2%.
Take `O=C1CN(S(=O)(=O)c2ccccc2)CCN1S(=O)(=O)c1ccccc1`: the “lipid storage change, negative = inhibition” value is -1.23% (inactive) and the cell number change is -1.6%.
In the case of `CC(C)(C)c1ccc(C(=O)Nc2cccc3ncccc23)cc1`, the Potency is 14.6 µM (active).
As to `O=C(/C=C/c1cccc([N+](=O)[O-])c1)c1ccco1`, the Potency was 4.11 µM (active) and the cell number change is -29.8%.
With `CCOC(=O)c1c(NC(=O)COC(=O)Cn2c(C(F)(F)F)nc3ccccc32)sc(C)c1C`, the “lipid storage change, negative = inhibition” value was 0.975% (inactive) and the cell number change is 2.48%.
`O=C(NCc1nc2ccccc2[nH]1)c1c(F)c(F)c(F)c(F)c1F`: the “lipid storage change, negative = inhibition” value is -16.5% (inactive) and the cell number change was -0.311%.
Consider `Cc1cc(=O)n2nc(N3CCCC3C(=O)NCCCN3CC(C)CC(C)C3)sc2n1` (stereo not drawn), for which the Potency is 5.17 µM (active) and the cell number change is -13.9%.
As for `CCOc1ccc(NC(=O)CN2C(=O)CSC(C)C2=O)cc1` (stereo not drawn), the “lipid storage change, negative = inhibition” value is 18.6% (inactive) and the cell number change was 8.89%.
The like results for `O=C(NCC(=O)N(CCN1CCOCC1)C(C(=O)NC1CCCC1)c1ccccc1)c1cccs1` (stereo not drawn) were, in that order, 8.9% (inactive) and -0.374%.
On to `CCOC(=O)c1nc2sc(C)c(C)c2c(=O)[nH]1`, for which the “lipid storage change, negative = inhibition” value is 5.14% (inactive) and the cell number change was -3.45%.
As for `C[C@H](NC(=O)C1(c2ccccc2)CCN(C(=O)[C@H]2CSCN2C(=O)OC(C)(C)C)CC1)C(=O)O`, the Potency is -15.3% and -9.67%.
`COc1ccc(C(CCN2CCCC(C)C2)c2c(OC)cc(OC)c3c(C)cc(=O)oc23)cc1` (stereo not drawn): the “lipid storage change, negative = inhibition” value was 0.351% (inactive) and the cell number change was 7.77%.
The like results for `CC(C)CNC(=O)c1ccc(Cl)c(Cl)c1` were, in that order, 11.7% (inactive) and -14.4%.
For the compound `COc1ccccc1C(=O)Nc1cccc(N(C)S(C)(=O)=O)c1`, the “lipid storage change, negative = inhibition” value is 8.7% (inactive) and the cell number change worked out at -2.55%.
Turning to `Cc1ccc(C(O)(C(=O)NNc2ccc3ccccc3n2)c2ccc(C)cc2)cc1`, the “lipid storage change, negative = inhibition” value was -4.95% (inactive) and the cell number change was -2.27%.
In the case of `CCCCN1C(=O)C2NN=C(C(=O)OC)C2C1=O` (stereo not drawn), the “lipid storage change, negative = inhibition” value was -2.98% (inactive) and the cell number change is 1.06%.
The like results for `O=C(Nc1ccc(S(=O)(=O)Nc2ncccn2)cc1)C1=COCCO1` were, in that order, 18% (inactive) and 6.63%.
As for `COC(=O)c1c(NC(=O)c2ccoc2C)sc(C)c1C`, the “lipid storage change, negative = inhibition” value is 28.5% (inactive) and the cell number change is 20.9%.
On to `Nc1cc(OC(=O)c2c(F)cccc2Cl)nn1S(=O)(=O)c1ccccc1`, for which the Potency was 0.517 µM (active) and the cell number change is -4.17%.
`COc1cccc(-c2noc(CCCC(=O)N3CCOCC3)n2)c1`: the “lipid storage change, negative = inhibition” value was -11.5% (inactive) and the cell number change was -4.07%.
Regarding `CCC(C)[C@H](NC(=O)NCc1cccc(OC)c1)C(=O)O` (stereo partly drawn), the Potency is 6.51 µM (active) and the cell number change was 1.61%.
For `COc1ccc(NC(=O)CSc2nncs2)cc1S(N)(=O)=O`, the “lipid storage change, negative = inhibition” value was -14% (inactive).
Take `CC1CN(Cc2ccccc2)C(C)CC1O` (stereo not drawn): the “lipid storage change, negative = inhibition” value is 4.32% (inactive) and the cell number change turned out to be 13.3%.
Taken in the same sequence, the figures for `Cc1cccc(C(=O)Nc2ccc(O)cc2)c1` were -0.178% (inactive) and 4.55%.
Take `COCCNC(=O)C1(C)C=CC2(CCCCC2)N1C(=O)c1ccccc1` (stereo not drawn): the “lipid storage change, negative = inhibition” value was -1.28% (inactive) and the cell number change is -12.7%.
Regarding `C[C@H](NC(=O)c1nc[nH]c1C(=O)N[C@@H](Cc1ccccc1)C(=O)OCc1ccccc1)c1ccccc1`, the “lipid storage change, negative = inhibition” value was -6.18% (inactive).
Take `O=C(NCC1COc2ccccc2O1)c1cccc(S(=O)(=O)N2CCOCC2)c1` (stereo not drawn): the “lipid storage change, negative = inhibition” value is -2.13% (inactive) and the cell number change was -18%.
On to `COc1ccccc1OCCNc1cc(N2CCCCC2)ccc1[N+](=O)[O-]`, for which the “lipid storage change, negative = inhibition” value is 7.35% (inactive) and the cell number change is 20.1%.
`COc1cccc(CN2CC(C(=O)N3CCOCC3)CCC2=O)c1` (stereo not drawn): the compound was called inactive and the cell number change is -3.29%.
In the case of `COc1ccc(C(=O)c2sc(Nc3ccccc3)c(C(=O)Nc3ccc(OC)c(OC)c3)c2N)cc1`, the “lipid storage change, negative = inhibition” value is 9.9% (inactive) and the cell number change was -20%.
Taken in the same sequence, the figures for `O=C(CS(=O)(=O)Cc1ccccc1)NCc1ccco1` were -0.383% (inactive) and -5.74%.
Turning to `Cc1ccc(NC(=O)Cc2nn(C)c(=O)c3ccccc23)cc1F`, the “lipid storage change, negative = inhibition” value was -0.0108% (inactive).
As to `COC(=O)c1ccc(CSc2nnc(N)s2)cc1`, the “lipid storage change, negative = inhibition” value was 21.3% (inactive) and the cell number change is 1.22%.
The like results for `O=Cc1ccc(N2N=C(c3ccccc3)CC2c2ccccc2)cc1` (stereo not drawn) were, in that order, 2.28% (inactive) and -15.5%.
`COc1cccc(N2CCN(C(C)C(=O)NC34CC5CC(CC(C5)C3)C4)CC2)c1` (stereo not drawn): the Potency was 1.3 µM (active) and the cell number change was found to be -27.6%.
On to `CCn1c(CSCc2ccc(C)cc2)nnc1SCC(=O)NCc1ccccc1`, for which the Potency was 20.6 µM (active) and the cell number change is -15.2%.
With `O=C(O)Cc1sc(Nc2cccc3ccccc23)nc1-c1ccccc1`, the Potency was 0.092 µM (active) and the cell number change was 25.4%.
For the compound `Cc1ccc(NC(=O)N(CCC(=O)O)Cc2ccccc2)cc1`, the result was inactive.
Consider `COc1ccc2oc(CS(=O)c3ccccc3)c(C(=O)O)c2c1` (stereo not drawn), for which the call was inactive and the cell number change is 13.2%.
For `O=C(COC(=O)c1ccccn1)NCc1ccccc1Cl`, the “lipid storage change, negative = inhibition” value is -5.2% (inactive).
For `O=C(c1ccccc1)N(Cc1ccc(F)cc1)Cc1nc2ccccc2c(=O)[nH]1`, the “lipid storage change, negative = inhibition” value is 4.2% (inactive) and the cell number change was -10.1%.
Taken in the same sequence, the figures for `O=S(=O)(c1cccc(C(F)(F)F)c1)N1CCCC1c1cccnc1` (stereo not drawn) were 9.53% (inactive) and 4.77%.
